Screening results (PubChem)
Sampled rows, rich in hits. Any-hit rate of the full collection: about 0.49%.
EPAC2 antag: EPAC2 (human) antagonism. hit rate 0.18% among 360,000. Q8WZA2. AID 720708. EPAC2 GEF exchange of Rap1B-BODIPY-GDP, fluorescence. Potency, µM (doses to about 114 µM), hits mostly inhibitors; note: nearly all actives have a fitted effect of over 45% in size
EPAC1 ag: agonists of human EPAC1 | EPAC1 agonist qHTS, biochemical assay; response scale: 100% = response to 6.5 mM cAMP | Potency, µM (top dose mostly 154 µM), actives largely listed as activators | hit rate 0.073% among 360,000; note: nearly all actives have a fitted effect of over 60% in size
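EPAC1 100 nM, Rap1B–BODIPY-GDP 250 nM, unlabeled GDP 50 uM; compound titration; 5 min RT; kinetic read ex480/em540 at 5-min intervals ×30 min; data normalized to 6.5 mM cAMP agonist control.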
USP1-UAF1 inh: inhibitors of human USP1/UAF1 deubiquitinase. Potency, µM (highest dose often 57.1 µM), most hits filed as inhibitors. hit rate 0.23% among 390,000. AID 743255. recombinant USP1/UAF1, Ub-Rhodamine cleavage fluorescence; note: nearly all actives have a fitted effect of over 60% in size
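USP1/UAF1 complex (1 nM) preincubated 15 min at room temperature with compound, then Ub-Rho substrate (150 nM final) added. Kinetic fluorescence at 480/540 nm over 6 reads at 60 s intervals; 50 mM HEPES pH 7.8, 0.5 mM EDTA, 0.1 mg/ml BSA, 1 mM TCEP, 0.01% Tween-20.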
EPAC1 antag: EPAC1 (human) antagonism; O95398; EPAC1 GEF assay, Rap1b-BODIPY-GDP exchange fluorescence; Potency, µM (top dose mostly 115 µM), usual class: inhibitors; hit rate 0.14% among 360,000; AID 720709; note: nearly all actives have a fitted effect of over 50% in size
EPAC2 agonist: EPAC2 (human) agonism | Potency, µM (top dose mostly 154 µM), usual class: activators | Q8WZA2 | EPAC2 activation, biochemical qHTS; response scale: 100% = 6.5 mM cAMP response | hit rate 0.079% among 360,000; note: nearly all actives have a fitted effect of over 50% in size
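Compounds were titrated in qHTS against a Rap1B-BODIPY-GDP (250 nM) complex with EPAC2 (100 nM) and GDP (50 uM). BODIPY-GDP release tracked at 480/540 nm over 30 min at room temperature, normalized to 6.5 mM cAMP.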
A number is an active result; n = inactive; u = inconclusive; x = not tested or not shown. Calls come from the whole dose curve; as a rule, active = well fitted curve in the direction sought with a large enough effect; inconclusive = small, poorly fitted or top-dose-only effect, or another doubt; inactive = no such curve, though single readings can be large; an effect the other way counts as inactive or inconclusive.

SMILES	EPAC2 antag	EPAC1 ag	USP1-UAF1 inh	EPAC1 antag	EPAC2 agonist
CCN(CC)CCCNc1ccc2ncn3c4ccc(O)cc4c(=O)c1c23	n	n	28µM	n	n
COc1cc(/C=C2\C(=N)N3N=C(S(C)(=O)=O)SC3=NC2=O)cc(OC)c1OCCOc1ccccc1C	u	n	u	50.1µM	n
O=C(c1cccc(Cl)c1)n1nc(-c2cccnc2)nc1NCc1ccccc1	x	x	n	x	x
CC1=NN(c2ccccc2)C(=O)/C1=C\c1c(C)[nH]n(-c2ccccc2)c1=O	n	n	n	n	n
Cn1c(=O)cc(Nc2ccccc2)[nH]c1=O	n	n	n	n	n
CSc1nc(NCCN(C)C)c2sc3nc(-c4ccco4)c4c(c3c2n1)CCC4	n	n	n	n	n
O=c1[nH]c(Nc2ccccc2)cc2ccccc12	u	n	2.51µM	50.1µM	n
CSC1=NCCN1C(=O)c1ccc2c(c1)OCO2	n	n	n	n	n
O=c1c2oc3ccccc3c2n(Cc2cccc(F)c2)c(=O)n1Cc1ccco1	x	x	n	x	x
CCCC[C@@]1(C2CCCC2)Cc2cc(OCC(=O)O)c(Cl)c(Cl)c2C1=O	44.7µM	n	n	n	n
CN=Cc1nc(-c2ccccc2)oc1O	n	n	n	n	n
COc1ccc(NS(=O)(=O)c2ccc(O)c(NC(=O)c3cc4c(C)nn(-c5ccc(F)cc5)c4s3)c2)cc1	n	n	u	50.1µM	n
COc1ccc(CCNC(=O)c2cc(=O)c3cc(C)c(C)cc3o2)cc1OC	x	x	n	x	x
Cc1ccc2c(c1C)-c1c(ccc(C)c1C)C(=O)C2=O	u	n	8.9µM	n	n
Cn1c(SCC(=O)Nc2cccc(Br)c2)nnc1-c1cc2ccccc2o1	n	n	n	n	n
CCOC(=O)C1CCCN(c2nc3ccccc3nc2C(C#N)C(=O)OC(C)C)C1 (configuration not stated)	n	n	n	89µM	n
O=C(Nc1ccc(S(=O)(=O)Nc2nccs2)cc1)c1cc(-c2ccccn2)nc2ccccc12	n	n	n	71µM	n
O=C(Nc1ccc(Cl)cc1C(=O)O)c1ccc2c(c1)C(=O)N(Cc1ccco1)C2=O	u	n	n	79.4µM	n
Cc1cccc2c1-c1sc(C(=O)N(C)c3cccc(Cl)c3)cc1CO2	x	x	n	x	x
Nc1c(Cl)ncnc1N/N=C/c1ccc(O)cc1	28µM	n	n	u	n
CCN(CC)c1ccc(C=C2C(=O)OC(c3ccccc3)OC2=O)cc1 (configuration not stated)	n	n	n	n	n
COc1ccc(-c2ncncc2-c2csc(C)n2)c(O)c1OC	n	n	n	n	n
Cc1cc(C)c(S(=O)(=O)/N=C2\C=C(NS(=O)(=O)c3ccccc3)C(=O)c3ccccc32)c(C)c1	u	n	u	n	n
O=C1Cc2ccccc2C(=O)N1CCc1ccccc1	n	n	5.62µM	u	n
Cn1c(SCC(=O)Nc2cccc(C(=O)O)c2)nnc1-c1cc2cc(Br)ccc2o1	n	63µM	n	35µM	n
SMILES	EPAC2 antag	EPAC1 ag	USP1-UAF1 inh	EPAC1 antag	EPAC2 agonist
CN(C)S(=O)(=O)c1ccc2c(c1)/C(=C/c1cc3c([nH]1)CCCC3)C(=O)N2	n	u	31.6µM	n	n
CCN(CC)c1ccc(/C=C/C(=O)C2C(=O)C=C(C)OC2=O)cc1 (configuration not stated)	n	n	4.5µM	n	n
COc1ccc(NC(=O)CC2C(=O)N(c3ccc(C)cc3)C(=O)N2CCc2ccccc2)cc1 (configuration not stated)	x	x	n	x	x
O=C(O)c1cccc(NC2=C(n3nnc4ccccc43)C(=O)c3ccccc3C2=O)c1	n	n	28.2µM	n	n
CCCCN1C(=O)/C(=C/C=C2\SCCN2C)SC1=S	n	n	n	n	n
COc1ccccc1Nc1cc2cc(Br)ccc2c(=O)[nH]1	n	n	4.47µM	u	n
CC1=CC2=NC(=O)/C(=C\c3cc(C)n(-c4cccc(Cl)c4)c3C)C(=N)N2O1	n	n	n	n	n
Cc1ccc(S(=O)(=O)N2[C@@H](c3ccc(Cl)cc3)C(C(=O)O)=CC[C@H]2c2cccc(Cl)c2)cc1	u	n	n	n	n
CCN(CC)C(=O)Cn1c(=O)n(CCc2ccccc2)c(=O)c2ccccc21	x	x	n	x	x
C=C(C)Cn1c(C)cc(C)c(S(=O)(=O)c2ccc(C)cc2)c1=O	35.5µM	n	u	n	n
Cc1cc2ccccn2c1C(=O)c1ccccc1F	44.7µM	n	n	n	n
Cc1cccc(C)c1OCC(=O)Nc1ccccc1N1CCCCC1	10µM	n	n	n	n
CCOC(=O)N1CCN(/C=C(\C#N)c2nc3ccccc3s2)CC1	n	n	n	u	n
COC(=O)c1ccc(-n2c(C)cc(C(=O)COC(=O)C3=COCCO3)c2C)cc1	n	n	n	n	n
CC(C)n1cc(/C=C/c2cc[n+](C)cc2)c2ccccc21	n	100µM	32µM	n	u
CC(=O)[C@@H]1[C@@H]2C(=O)N(Cc3ccccc3)C(=O)[C@@H]2C2c3ccccc3C=CN21 (some centres not stated)	n	n	17.8µM	n	n
Cc1cccc(OCC(=O)Nc2ccccc2N2CCCCC2)c1C	n	n	n	n	n
COc1ccc(CNC(=O)CSc2ncc3c(n2)-c2cc(Cl)ccc2N(C)S3(=O)=O)cc1	x	x	n	x	x
COc1ccc(N2C(=O)[C@@H]3[C@H](C2=O)[C@H]2c4ccccc4C=CN2[C@@H]3C(=O)Nc2ccccc2)cc1	n	n	u	n	n
O=C(O)c1ccc(NC2=C/C(=N/S(=O)(=O)c3ccccc3)c3ccccc3C2=O)cc1	u	n	2.82µM	u	n
CC(C)CSC1=NSC2=NC(=O)/C(=C\c3cccs3)C(=N)N12	n	n	n	n	n
CCCCNc1c2c3c(cccc3n(C)c1=O)C(=O)c1ccccc1-2	n	n	n	n	n
O=C(N/N=C/c1ccc(OC(=O)c2ccccc2Cl)cc1)c1cc(O)cc(O)c1	n	n	n	71µM	n
C[C@]1(C2CCCC2)Cc2cc(OCC(=O)O)c(Cl)c(Cl)c2C1=O	n	n	n	n	n
COc1ccc(N=Nc2nc3ccc(Br)cc3n2C)cc1	n	112µM	n	n	n
SMILES	EPAC2 antag	EPAC1 ag	USP1-UAF1 inh	EPAC1 antag	EPAC2 agonist
COC(=O)c1ccc(-n2c(C)cc(C(=O)CCl)c2C)cc1	35µM	n	n	n	n
CSC1=NSC2=NC(=O)/C(=C\c3cccs3)C(=N)N12	n	n	n	n	n
CC(=O)Nc1ccc(Nc2c3c4c(cccc4n(C)c2=O)C(=O)c2ccccc2-3)cc1	n	u	u	n	112µM
Cc1cc(C)c(NC(=O)CCN2C(=O)c3ccccc3Sc3ncccc32)c(C)c1	x	x	n	x	x
Cc1ccc(-n2ncc3c(NNC(=O)c4ccco4)ncnc32)c(C)c1	n	n	u	n	n
O=c1c2ccccc2sn1-c1ccc(Cl)cc1Cl	11µM	n	n	n	n
NC(=O)c1sc(=S)n2c1[nH]c(=O)c1sccc12	39.8µM	n	n	u	n
